Assay [1] concerns Human papillomavirus type 1a protein E7 (residues 44-93). In words: small molecules binding HPV E7 44-93 – biochemical, small-molecule microarray, residues 44-93, 635 nm fluorescence, primary screen (AID 1108).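 Also: E7 fragment applied at 1 µg/mL in TBST for 1 h at 4 C; score combines spot fluorescence with its signal to noise ratio.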 To be noted: fluorescence 635 nm, higher = more signal.
Assay [2] in a line: hepatitis C replication reporter changes, two-sided – Huh7 cells, luciferase reporter, HCV replication inhibitor project, primary screen (AID 1109).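 Also: huh7 hepatoma cells harbouring a luciferase neomycin HCV replicon reporter; luciferase luminescence as measure of HCV replicon replication; test concentration not given here.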 Conditions: Huh7 HCV replicon luciferase reporter, 48 h; higher = more signal.
Assay [3] has as its target Left-right determination factor 2 (Homo sapiens) (UniProt O00292). As to the kind of experiment: small molecules binding LEFTY2 protein – biochemical, small-molecule microarray, 635 nm fluorescence scan, primary screen (AID 1110). Conditions: higher = more signal.
Assay [4] deals with Calmodulin-1 (Homo sapiens) (UniProt P0DP23). In words: small molecules binding calmodulin-1 with EGTA – biochemical, small-molecule microarray, Cy5-labelled CALM1, profiling panel (AID 1111).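 Also: labelled calmodulin applied in Tris saline Tween buffer holding calcium plus EGTA and DTT.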 Conditions: Cy5-CALM1 binding fluorescence, higher = more signal.
For assay [5] the target is unchanged. As to the kind of experiment: small molecules binding Ca-loaded calmodulin-1 – biochemical, small-molecule microarray, Cy5-labelled CALM1, plus calcium, artefact control for SMM control-protein annotation, profiling panel (AID 1112).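 Also: score merges spot fluorescence with signal to noise from triplicate slides.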 Conditions: Cy5-CALM1 binding fluorescence, higher = more signal.
A short description of assay [6]: probe aWnt5a binding to arrayed compounds – biochemical, biotinylated probe, 635/667 nm fluorescence, primary screen (AID 1113).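 Also: score merges 667 nm fluorescence intensity with signal-to-noise per printed feature.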 To be noted: small-molecule microarray, higher = more signal.
Assay [7] is described as follows: probe aShh binding to arrayed compounds – biochemical, biotinylated probe, 635/667 nm fluorescence, primary screen (AID 1114).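 Also: probe is biotin-labelled aShh protein from a stem cell growth factor screen; measures binding of labelled protein to compounds printed on the slide; score merges feature fluorescence at 667 nm with signal-to-noise.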 To be noted: small-molecule microarray, higher = more signal.
The nature of assay [8]: probe aNog binding to arrayed compounds – biochemical, biotinylated probe, 635/667 nm fluorescence, primary screen (AID 1115).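 Also: probe is biotinylated aNog protein used at 0.15 µg/mL for 1 h at 4 C; z-score combines 667 nm fluorescence of each spot with its signal to noise.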 Conditions: small-molecule microarray, higher = more signal.
For assay [9], the target named is Torsin-1A-interacting protein 1 (Homo sapiens) (UniProt Q5JTV8). As to the kind of experiment: compound microarray binding of lysate hLAP1 – cell lysate, small-molecule microarray, COS7 lysate, 635/667 nm fluorescence, primary screen (AID 1116). Conditions: 635 nm fluorescence, higher = more signal.
Assay [10] deals with Alpha-bungarotoxin (Bungarus multicinctus) (UniProt P60615). As to the kind of experiment: compounds binding labelled alpha-BTX control protein – biochemical, small-molecule microarray, Alexa647 label, 635/667 nm fluorescence, artefact control for SMM control protein annotation, profiling panel (AID 1117). Conditions: alpha-BTX-A647 binding fluorescence, higher = more signal.
Another assay addresses Albumin (Bos taurus) (UniProt P02769). As to the kind of experiment: compounds binding labelled BSA control protein – biochemical, small-molecule microarray, Alexa647 label, 635/667 nm fluorescence, artefact control for SMM control protein annotation, profiling panel (AID 1118).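 Also: score merges 667 nm emission intensity and signal-to-noise per printed compound spot.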 Conditions: BSA-A647 binding, fluorescence 635 nm, higher = more signal.
Assay [11] is described as follows: probe aXIP binding to arrayed compounds – biochemical, NeuroSMM set, 635/667 nm fluorescence, primary screen (AID 1119).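 Also: probe is the protein aXip251-270 applied at 1 µg/mL to compound-printed slides; binding of probe to printed compounds measured as 667 nm fluorescence plus signal to noise.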 To be noted: small-molecule microarray, higher = more signal, called active from +8 up or from −8 down.
Assay [12] can be described thus: probe aNOTCH3 binding on compound microarray – biochemical, small-molecule microarray, 635/667 nm fluorescence, primary screen (AID 1120).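 Also: probe is a biotin-tagged antibody raised against NOTCH3 rather than NOTCH3 protein; score merges spot fluorescence near 667 nm with spot signal to noise.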 Conditions: higher = more signal.
The nature of assay [13]: probe aNOTCH2 binding on compound microarray – biochemical, small-molecule microarray, 635/667 nm fluorescence, primary screen (AID 1121).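 Also: score merges feature fluorescence read at 667 nm with its signal to noise.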 Conditions: higher = more signal.
Assay [14] has as its target Carbonic anhydrase 2 (Homo sapiens) (UniProt P00918). In words: compounds binding carbonic anhydrase 2 – biochemical, small-molecule microarray, Alexa647-labelled CAII, profiling panel (AID 1122). Conditions: CAII-A647 binding fluorescence, higher = more signal.
Assay [15] is described as follows: COS7 lysate on small-molecule microarray, probe aHis, 635 nm (AID 1123).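 Also: z-score combines 667nm fluorescence intensity with signal-to-noise per printed compound spot.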 To be noted: COS7 cell lysate, fluorescence, higher = more signal.
The nature of assay [16]: probe aLAP1 signal on lysate-treated microarray – cell lysate, small-molecule microarray, COS7 lysate, primary screen (AID 1124).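 Also: lysate comes from COS7 cells expressing LAP1 and is applied at 0.3 µg/mL; score merges spot fluorescence near 667 nm with signal-to-noise over triplicate slides.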 Conditions: probe aLAP1, fluorescence, higher = more signal.
Another assay concerns Sam68 (KHDRBS1). In words: compounds binding KHDRBS1 protein – biochemical, small-molecule microarray, 635 nm fluorescence, primary screen (AID 1125).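 Also: score merges 667 nm channel intensity with signal to noise over triplicate slides.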 To be noted: higher = more signal.
The test system of assay [17] is Chordin-like protein 2 (CHRDL2). In words: compounds binding chordin-like 2 – biochemical, small-molecule microarray, 635 nm fluorescence, primary screen (AID 1126).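 Also: printed compound slides probed with Chrdl2 protein at 4 µg/mL for 1 h at 4 C; score merges 667 nm emission intensity with signal to noise over three replicate slides.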 Conditions: fluorescence 635 nm, higher = more signal.
The target in assay [18] is Concanavalin-A (Canavalia ensiformis) (UniProt P02866). As to the kind of experiment: compounds binding concanavalin A lectin – biochemical, small-molecule microarray, Alexa647 label, 635 nm, artefact control for SMM control protein annotation, primary screen (AID 1127).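 Also: z combines 667 nm emission intensity with signal-to-noise across three replicate slides.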 To be noted: ConA-A647 binding fluorescence, higher = more signal.

Calls of active or inactive are those of the source.

Sequence of Albumin (Bos taurus) (P02769 whole entry, looked up): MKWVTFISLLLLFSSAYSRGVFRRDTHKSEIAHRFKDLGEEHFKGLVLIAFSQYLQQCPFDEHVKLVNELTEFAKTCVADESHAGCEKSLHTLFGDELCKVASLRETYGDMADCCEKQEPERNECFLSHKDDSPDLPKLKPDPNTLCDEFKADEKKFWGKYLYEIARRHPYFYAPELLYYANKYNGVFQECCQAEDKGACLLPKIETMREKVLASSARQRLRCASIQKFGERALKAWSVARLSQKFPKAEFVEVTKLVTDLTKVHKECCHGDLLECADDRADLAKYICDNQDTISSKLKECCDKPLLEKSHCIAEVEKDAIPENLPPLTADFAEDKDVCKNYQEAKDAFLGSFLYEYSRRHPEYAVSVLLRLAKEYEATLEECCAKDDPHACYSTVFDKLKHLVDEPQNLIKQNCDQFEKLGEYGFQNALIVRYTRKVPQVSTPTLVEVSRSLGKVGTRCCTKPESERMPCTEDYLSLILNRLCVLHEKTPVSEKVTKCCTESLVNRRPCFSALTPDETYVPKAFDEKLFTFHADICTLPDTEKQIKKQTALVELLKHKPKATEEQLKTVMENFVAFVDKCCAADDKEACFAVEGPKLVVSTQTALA
Sequence of Concanavalin-A (Canavalia ensiformis) (P02866 whole entry, looked up): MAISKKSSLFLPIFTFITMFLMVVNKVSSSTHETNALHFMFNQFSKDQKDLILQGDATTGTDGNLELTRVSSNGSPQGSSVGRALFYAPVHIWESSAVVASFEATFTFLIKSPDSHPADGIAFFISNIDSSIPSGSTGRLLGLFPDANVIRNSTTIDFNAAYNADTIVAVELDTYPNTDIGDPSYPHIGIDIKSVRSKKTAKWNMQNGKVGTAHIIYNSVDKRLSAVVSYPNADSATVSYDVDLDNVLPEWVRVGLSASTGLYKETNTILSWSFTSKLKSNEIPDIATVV
Sequence of Left-right determination factor 2 (Homo sapiens) (O00292 whole entry, looked up): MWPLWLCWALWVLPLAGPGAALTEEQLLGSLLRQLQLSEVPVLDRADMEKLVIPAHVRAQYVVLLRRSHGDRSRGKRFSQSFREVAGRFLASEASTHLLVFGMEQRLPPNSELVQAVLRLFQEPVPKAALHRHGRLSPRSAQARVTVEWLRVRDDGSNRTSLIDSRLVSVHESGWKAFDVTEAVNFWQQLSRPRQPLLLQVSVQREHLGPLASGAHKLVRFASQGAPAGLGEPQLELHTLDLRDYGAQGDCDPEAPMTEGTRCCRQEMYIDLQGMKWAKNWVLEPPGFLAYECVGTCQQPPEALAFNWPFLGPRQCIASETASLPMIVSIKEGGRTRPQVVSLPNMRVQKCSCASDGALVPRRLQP
Sequence of Torsin-1A-interacting protein 1 (Homo sapiens) (Q5JTV8 whole entry, looked up): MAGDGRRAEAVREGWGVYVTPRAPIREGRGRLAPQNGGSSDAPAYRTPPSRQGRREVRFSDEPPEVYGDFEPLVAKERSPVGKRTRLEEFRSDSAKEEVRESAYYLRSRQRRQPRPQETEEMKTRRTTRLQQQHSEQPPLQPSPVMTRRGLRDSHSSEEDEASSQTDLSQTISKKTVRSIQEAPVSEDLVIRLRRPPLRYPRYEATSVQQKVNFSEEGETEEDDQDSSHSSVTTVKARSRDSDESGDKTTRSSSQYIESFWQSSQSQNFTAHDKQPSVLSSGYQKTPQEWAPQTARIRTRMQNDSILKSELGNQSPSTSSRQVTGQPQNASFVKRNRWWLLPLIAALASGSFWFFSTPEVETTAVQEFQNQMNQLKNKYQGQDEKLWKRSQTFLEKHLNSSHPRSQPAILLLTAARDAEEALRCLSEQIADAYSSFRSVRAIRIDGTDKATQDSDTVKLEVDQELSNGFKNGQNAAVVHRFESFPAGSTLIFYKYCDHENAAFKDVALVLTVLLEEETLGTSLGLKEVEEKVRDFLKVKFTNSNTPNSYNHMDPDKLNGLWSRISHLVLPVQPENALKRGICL
Sequence of Alpha-bungarotoxin (Bungarus multicinctus) (P60615 whole entry, looked up): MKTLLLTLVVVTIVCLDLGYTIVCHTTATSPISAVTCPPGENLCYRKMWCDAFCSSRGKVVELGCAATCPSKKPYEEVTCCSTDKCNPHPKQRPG

As to `C=CCOC(=O)[C@@H]1[C@H]2C(=O)O[C@H](c3ccccc3)[C@H](c3ccccc3)N2[C@H](c2ccc(OCCOC(=O)[C@H]3C[C@H]4C(=O)N[C@@H](CCCCNC(C)=O)C(=O)N4[C@H]3c3cccc(OCCO)c3)cc2)[C@@]12C(=O)Nc1ccc(I)cc12`, the composite z-score is 0.721 in assay [1]; 0.642 in [3]; 0.277 in assay [4]; -0.759 in assay [5]; -0.096 in assay [6]; 0.0725 in assay [7]. The composite z-score is -0.0317 in [8]; 0.97 in [9]; 1.54 in assay [10]; -1.29 in the assay with Albumin (Bos taurus); -0.016 in [12]; -0.12 in [13]. Moreover, the composite z-score in [14] worked out at 0.336; in assay [15], 1.13; in assay [16] it was 0.583; in the assay with Sam68 (KHDRBS1), 1.31; in assay [17], 1.06; in assay [18] it was 1.15. Besides, the z-score in [2] was -1.03. The composite Z-score in assay [11] was 0.783 (inactive).

Consider `CN(C)CCCNC(=O)[C@@]1(c2ccc([N+](=O)[O-])cc2)CC(=O)N(CC23CC4CC(CC(C4)C2)C3)[C@@H]1c1ccc(CO)cc1`, for which the composite z-score was found to be 1.23 in assay [1]; 0.364 in assay [3]; 1.43 in assay [4]; 0.398 in [5]; 0.249 in assay [6]; 0.806 in [7]. For the same molecule, the composite z-score came to 2.24 in assay [8]; 2.35 in [9]; 1.83 in [10]; 0.0561 in the assay with Albumin (Bos taurus); 0.683 in [12]; 0.094 in assay [13]. Besides, the composite z-score in [14] was 0.49; in assay [15], 3.43; in assay [16], 0.82; with Sam68 (KHDRBS1), 1.3; in assay [17], 1.07; in assay [18], 1.15. In addition, the z-score in assay [2] was -3.26. Moreover, the composite Z-score in [11] is -0.137 (inactive).

As to `O=C(O)[C@]1(Cc2ccccc2)N=C(c2ccc(OCCCO)cc2)O[C@@H]1c1ccccc1`, the composite z-score in [1] was -0.218; in assay [3], -0.539; in assay [4] it was -0.201; in assay [5], 0.206; in assay [6], -0.128; in assay [7], 0.0893. Besides, the composite z-score in assay [8] was 0.306; in [9] it was -0.499; in assay [10] it was -0.905; in the assay with Albumin (Bos taurus), 0.424; in assay [12], -0.122; in [13] it was -0.14. The composite z-score in [14] is 0.837; in assay [15] it was 0.689; in [16] it was -0.278; in the assay on Sam68 (KHDRBS1) it was -1.24; in [17], -1.65; in [18] it was 0.0277. Also, the z-score in [2] amounted to 0.398. In assay [11], the composite Z-score was -0.191 (inactive).

On to `CCCC[C@@H]1C[C@H]1[C@@H](NC(=O)c1cccnc1)c1ccc(-c2ccccc2)cc1`, for which the composite z-score in [1] is -0.447; in [3], -1.99; in assay [4] it was -0.297; in assay [5], 0.742; in [6], -0.141; in assay [7] it was 2.01. The composite z-score was -0.744 in [8]; -1.2 in [9]; -0.556 in assay [10]; -0.294 in the assay with Albumin (Bos taurus); -0.306 in assay [12]; -0.174 in assay [13]. Moreover, the composite z-score in assay [14] was -0.357; in [15], 0.208; in assay [16], -0.193; in the assay with Sam68 (KHDRBS1), -0.0982; in [17] it was -1.56; in assay [18] it was -0.633. The molecule further yielded a z-score in assay [2] of -1.95. Moreover, in assay [11], the composite Z-score was -0.0683 (inactive).

For `CCOC(=O)C1=C[C@@H](c2ccccc2)N(S(=O)(=O)c2ccc(C)cc2)[C@H]1c1cccc(Cl)c1`, the composite z-score was 0.242 in assay [1]; -0.0476 in assay [3]; 1.64 in [4]; 0.999 in assay [5]; 0.027 in assay [6]; -0.0289 in assay [7]. The composite z-score in assay [8] was found to be 0.568; in [9], 2.5; in assay [10], 2.25; in the assay with Albumin (Bos taurus), 0.895; in assay [12] it was 0.224; in assay [13] it was 0.152. Further, the composite z-score in assay [14] is 0.703; in assay [15], -0.102; in assay [16], 0.882; in the assay on Sam68 (KHDRBS1), 1.31; in assay [17] it was -0.599; in assay [18], 1.11. The same molecule registered a z-score in assay [2] of -1.81. In addition, the composite Z-score in [11] is -0.101 (inactive).

Turning to `C[C@]1(C(=O)NCCN2CCOCC2)c2ccccc2C(=O)N(Cc2ccc(OC(F)(F)F)cc2)[C@H]1c1ccc(CO)cc1`, the composite z-score in assay [1] is 1.44; in assay [3], -1.24; in [4] it was 0.084; in [5], -0.0325; in assay [6], -0.252; in assay [7], -0.503. For the same molecule, the composite z-score in [8] is -0.313; in [9], 0.836; in assay [10] it was 0.396; in the assay with Albumin (Bos taurus) it was 0.723; in assay [12] it was -0.154; in assay [13] it was -0.0966. Moreover, the composite z-score is 0.627 in [14]; 2.43 in assay [15]; 0.345 in assay [16]; 0.217 with Sam68 (KHDRBS1); -1.15 in assay [17]; 0.392 in assay [18]. The molecule also had a z-score in [2] of -0.705. In addition, the composite Z-score in [11] is 0.456 (inactive).

The values are drawn from PubChem BioAssay.
